High-throughput results deposited in PubChem by The Scripps Research Institute Molecular Screening Center.
MITF primary – human MITF inhibition, primary screen | 0.91% of 650,000 active | O75030 | AlphaScreen MITF homodimerization, bead proximity signal | inhibition, % at 2.6 µM; in the data active means inhibition above about 50%;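 further: 0% = vehicle wells with protein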
TEAD-YAP inh – TEAD-YAP interaction inhibition | inhibition, % at 9.12 µM | 1.4% of 640,000 active | HEK-TIYL cells, TEAD-Gal4/YAP UAS-luciferase luminescence; in the data active means inhibition above about 32%;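 further: 0% = median of test compound wells and 100% = reference inhibitor wells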
FBW7 activator – human FBW7 E3 ligase activation, primary screen; AlphaScreen FBW7–phospho-cyclin E peptide binding, activator screen; Q969H0; normalized activity (activation), % at 26.1 µM; AID 1259310; 0.13% of 650,000 active; in the data active means normalized activity above about 1.9%;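 further: purified mutant Fbw7 with reduced substrate affinity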
GPR151 activ – activates the human receptor GPR151; Q8TDV0; PathHunter beta-arrestin GPR151 cells, luminescence; activation, % at 11.2 µM; 1% of 650,000 active; in the data active means activation above about 4.9%;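 further: 0% = median of compound wells and 100% = cells with positive control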
Target sequence (Q8TDV0 whole entry, looked up): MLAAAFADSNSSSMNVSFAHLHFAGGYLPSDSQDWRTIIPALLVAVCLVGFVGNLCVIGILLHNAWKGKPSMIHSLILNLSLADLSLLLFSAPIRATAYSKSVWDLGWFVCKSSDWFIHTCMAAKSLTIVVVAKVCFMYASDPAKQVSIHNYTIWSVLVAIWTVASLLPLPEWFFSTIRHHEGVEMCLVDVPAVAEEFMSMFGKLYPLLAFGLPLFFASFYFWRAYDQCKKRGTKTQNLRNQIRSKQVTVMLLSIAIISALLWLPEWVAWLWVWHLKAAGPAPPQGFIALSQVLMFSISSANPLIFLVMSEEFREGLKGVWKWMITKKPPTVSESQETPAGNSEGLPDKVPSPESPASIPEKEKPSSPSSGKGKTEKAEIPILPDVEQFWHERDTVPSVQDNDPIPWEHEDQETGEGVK
MITF confirm – human MITF inhibition, confirmation | AlphaScreen MITF homodimerization, biotin/His-MITF beads | inhibition, % at 2.6 µM | 16% of 4,700 active | shares compounds with MITF primary;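 active means inhibition above a cutoff derived from the DMSO control wells, cut at about 28% in these data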;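 further: 0% = MITF dimer wells with DMSO only; inhibitors lower the bead chemiluminescence by keeping MITF from dimerizing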
AS interf ctr – counter-screen: compounds optically interfering with AlphaScreen | shares compounds with MITF primary | LysRS AlphaScreen counterscreen, signal interference, triplicate | inhibition, % at 2.6 µM | 7.6% of 4,700 active;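 active means inhibition above a cutoff derived from the DMSO control wells, cut at about 30% in these data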
* = called active by the depositor; . = no result given; ! = repeats disagree. In the library only some 3.4% were active in any assay of this set; here they are far more common.

SMILES	MITF primary	TEAD-YAP inh	FBW7 activator	GPR151 activ	others
COc1cccc(CN2CCN(Cc3cccc(OC)c3)CC2)c1	7	-3	0	0
CCCc1noc(CN2CC=C(c3ccc(F)cc3)CC2)n1	8	9	0	-1
COc1ccc(N2CCN(CCC#N)CC2)cc1	57*	0	0	0
c1cc2c(cc1-c1ccc3c(c1)OCO3)COC1(CCNCC1)O2	-10	9	1	-1
CC(=O)Nc1nc2nc(C)cc(C)n2[n+]1-c1ccccc1	0	-2	0	1
Fc1cccc(CN2CCN(Cc3ccccc3)CC2)c1	64*	8	0	-1	MITF confirm=-4;AS interf ctr=-7
CCN1CCN(Cc2cccc(Cl)c2)CC1	14	7	0	0
CN1CCN(c2nc3ccc([N+](=O)[O-])cc3s2)CC1	9	-60	0	-1
CCc1ccc(CN2CCN(Cc3cccc(F)c3)CC2)cc1	75*	-12	0	-1	MITF confirm=5;AS interf ctr=3
COc1cc(N2CCCCC2)c2nonc2c1[N+](=O)[O-]	2	-3	0	0
O=C1CSC(c2ccc3c(c2)OCO3)c2c(n(C3CCCC3)[nH]c2=O)N1 (stereo not given)	13	8	0	3
COc1cccc(CN2CCN(Cc3ccc(Cl)cc3)CC2)c1	79*	-19	0	3	MITF confirm=17;AS interf ctr=17
O=C(COc1ccccc1)N1CCN(Cc2ccccc2F)CC1	55*	-8	0	-1	MITF confirm=7;AS interf ctr=8
CC(C)N1CCN(Cc2cccnc2)CC1	74*	13	0	0	MITF confirm=4;AS interf ctr=7
CCC(C)N1CCN(Cc2ccc(Cl)cc2)CC1 (stereo not given)	74*	2	0	0	MITF confirm=9;AS interf ctr=14
Cc1ccccc1N1CCN(Cc2ccc([N+](=O)[O-])cc2)CC1	0	-3	0	0
O=C1NC(=O)N(c2ccc(Br)cc2)C(=O)/C1=C/c1ccc(O)cc1	16	-1	0	2
CCC(C)N1CCN(Cc2ccc(OC)c(OC)c2)CC1 (stereo not given)	64*	8	0	0	MITF confirm=2;AS interf ctr=10
OCCN1CCN(Cc2ccc(Br)cc2)CC1	67*	7	0	1	MITF confirm=-3;AS interf ctr=3
COc1cc2ccccc2cc1C(=O)Nc1ccc(Cl)cc1C(=O)c1ccccc1	-5	7	0	0
Cc1ccc2nc3c(cc(C#N)c(=O)n3Cc3ccccc3Cl)c(=O)n2c1	20	1	1	-1
O=[N+]([O-])c1cccc(CN2CCN(Cc3ccc(F)cc3)CC2)c1	66*	5	0	0	MITF confirm=-16;AS interf ctr=-5
C=CCN1C(=O)/C(=C\c2ccc(C)o2)C(=O)NC1=S	4	-6	0	-1
Cc1ccc(Cl)cc1-n1c(/C=C/c2ccccc2)nc2ccccc2c1=O	11	-9	0	-1
COCc1cc(C2SCC(=O)Nc3c2c(=O)[nH]n3C2CCCCC2)ccc1OC (stereo not given)	3	-10	0	3
SMILES	MITF primary	TEAD-YAP inh	FBW7 activator	GPR151 activ	others
CN1CCN(Cc2ccc(O)c3ncccc23)CC1	94*	-5	-2	0	MITF confirm=106*;AS interf ctr=101*
COc1cc(CN2CCN(Cc3ccccc3)CC2)cc(Br)c1O	51*	-4	0	-1	MITF confirm=3;AS interf ctr=16
Fc1ccc(CNCCc2c[nH]c3ccccc23)cc1F	54*	6	0	-2	MITF confirm=1;AS interf ctr=-2
O=C1NC(=O)N(CCc2ccc(F)cc2)C(=O)/C1=C\c1ccco1	23	-3	0	0
CC1(C)CC(=O)c2sc(N[N+](=O)[O-])nc2C1	84*	-13	0	0	MITF confirm=-1;AS interf ctr=-4
COc1cccc(N2CCN(Cc3cccc([N+](=O)[O-])c3)CC2)c1	51*	-10	0	1	MITF confirm=4;AS interf ctr=4
O=C1CC(=O)N(c2ccc(F)cc2)C(=O)N1	-19	7	0	0
Cc1ccc(C=C2C(=O)NC(=S)NC2=O)o1	67*	10	0	0
COc1ccc(CCNC2CCCCC2OC)cc1 (stereo not given)	33	7	1	0
CCC(C)N1CCN(Cc2ccc(OC)c(OC)c2OC)CC1 (stereo not given)	69*	4	0	0	MITF confirm=-1;AS interf ctr=-7
COc1ccc(OC)c(/C=C2\C(=O)C3CCN2CC3)c1	9	-1	0	0
COc1ccc(OCC(=O)N2CCN(Cc3cccc(Br)c3)CC2)cc1	64*	-10	0	0	MITF confirm=13;AS interf ctr=-4
O=C(Cc1noc2ccccc12)N1CCN(Cc2nc3ccccc3[nH]2)CC1	77*	4	0	2	MITF confirm=5;AS interf ctr=17
O=[N+]([O-])c1cc(Br)c(O)c(Br)c1	10	2	0	1
Nc1cc(C(=O)NC2CCCCNC2=O)ccc1N1CC2CC(C1)c1cccc(=O)n1C2 (stereo not given)	7	9	0	1
CC1=C(C(=O)OCc2ccccc2)C2(C(=O)Nc3ccc(F)cc32)C(C#N)=C(N)O1 (stereo not given)	1	-5	0	1
COc1ccccc1CCNCc1ccccc1OC	52*	-7	0	0	MITF confirm=2;AS interf ctr=-8
COc1cc(OC)c(OC)cc1CNCCc1ccc(Cl)cc1	32	7	0	1
Cc1cccc(OCC(=O)N2CCN(Cc3ccncc3)CC2)c1	73*	-8	0	0	MITF confirm=-3;AS interf ctr=3
COc1ccc(C(=O)OC2CC3CCC(C2)N3)cc1OC (stereo not given)	8	17	0	0
COc1ccc(CN2CCN(Cc3ccc(Br)cc3)CC2)cc1	85*	9	0	0	MITF confirm=-2;AS interf ctr=14
CC(C)N1CCN(Cc2ccc(F)cc2)CC1	55*	6	0	1	MITF confirm=-3;AS interf ctr=-1
COc1ccc(CCNC(=O)CN2C3CCC2CC(O)(c2nccn2C)C3)cc1OC (stereo not given)	20	-4	0	2
O.O.O.O.O.O=C1OC2(c3cc(Br)c(O)cc3Oc3c2cc(Br)c(O)[c]3[Hg])c2ccccc21.O=C1OC2(c3cc(Br)c(O)cc3Oc3c2cc(Br)c(O)[c]3[Hg])c2ccccc21.[Na+].[Na+] (stereo not given)	15	.	0	-2
O=C(Nc1ccc(S(=O)(=O)N2CC3CC(C2)c2cccc(=O)n2C3)cc1)c1ccccc1 (stereo not given)	-12	-7	0	-1
Cc1cccc(CN2CCN(Cc3ccccc3F)CC2)c1	79*	-2	0	-1	MITF confirm=10;AS interf ctr=12
O=C1NC(=O)N(c2ccc(Br)cc2)C(=O)/C1=C/c1ccc(O)c(O)c1	90*	1	0	1
COc1cccc(CN2CCN(c3ccc(Cl)cc3)CC2)c1O	17	12	0	-2
